This is one part of a sample in which hits are shown more often than they occur.
Pf Dd2 growth: blocks in vitro growth of P. falciparum Dd2; P. falciparum Dd2 growth, SYBR Green, 72 h; Potency, µM (series often up to 28.9 µM), hits mostly inhibitors; hit rate 4.3% among 120,000; active = well fitted inhibition curve with a large enough effect; note: nearly all actives have a fitted effect of over 65% in size
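Infected erythrocytes (Dd2, 0.3% parasitemia, 2.5% hematocrit final) are added to compound in RPMI-1640/Albumax II medium, grown 72 h at 37C in low oxygen, then lysed with saponin/Triton-X containing SYBR Green and read by fluorescence.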
Large screens that a line does not name were inactive.

CCN(CC)Cc1cnc2c(C(=O)NCCc3c[nH]c4ccccc34)cnn2c1	Pf Dd2 growth 8.9µM
CN(Cc1cccnc1)c1nc2c(c(=O)[nH]1)CCN(Cc1ccc(F)cc1Cl)CC2	Pf Dd2 growth 2.8µM
O=C(NCc1nnc2c(-c3nc(C4CC4)no3)cccn12)c1ccc(F)c(Cl)c1	none
CN1C(=O)[C@@H]2C[C@@H](CN2Cc2ccccc2)Oc2ccccc21	none
Cc1ccc(-c2c(C(=O)NCc3ccc(F)cc3)oc(=O)c3ccccc23)cc1	none
O=C(c1cccnc1)N1CCC(OC2CCN(Cc3ccccc3)CC2)CC1	none
COCCNC(=O)C1COC2(CCN(C(=O)c3ccc(OC)cc3)CC2)N1C(=O)c1ccccc1 (stereo not given)	none
CCOc1ccc(CCNC(=O)c2cc3c(=O)n(CC)c4ccccc4c3s2)cc1OCC	none
Cc1ccc(-c2noc([C@@H]3C[C@@H](O)CN3Cc3ccccc3O)n2)cc1F	none
Cc1ccc(C(=O)CSc2nc3cc(C(=O)NC4CCCC4)ccc3c(=O)n2CC2CCCO2)cc1 (stereo not given)	none
COc1ccc(-c2noc([C@@H]3CCCN3C(=O)c3cccc(Cl)c3)n2)cc1	none
CC(=O)Nc1ccc(C)cc1S(=O)(=O)N1CCC(C)(c2noc(C)n2)CC1	none
Cc1cc(N2CCCCC2)nc2ccc(NC(=O)c3cccc(F)c3)cc12	none
O=C(NCC1CCNC1)C1CCN(c2nc(-c3ccccc3)nc3c2CCC3)CC1 (stereo not given)	none
COCCN1Cc2ccc(NCC(C)C)nc2C(C)(C(=O)NCc2cccnc2)C1 (stereo not given)	none
CC(C)CCN1CCCC2(CC(Cc3ccccc3)=NO2)C1 (stereo not given)	none
O=C([C@@H]1C[C@H](F)CN1S(=O)(=O)c1cccc(F)c1)N1CCCCC1	none
NCCCC(=O)N1CCC2(CC1)CN(C(=O)Cc1ccccc1)CCO2	none
O=C(CN1C(=O)C2(SCC(=O)N2c2ccc(F)c(F)c2)c2ccccc21)Nc1ccccc1F (stereo not given)	Pf Dd2 growth 13µM
COc1ccc(-c2ccc3c(N)c(C(=O)Nc4cccc(C)c4)sc3n2)cc1	none
Cc1cnc(C(=O)NCCc2ncc(C)n2C2CC2)cn1	none
CCc1cccc2c(C(CC(=O)NCc3ccco3)c3ccc(C)cc3)c[nH]c12 (stereo not given)	none
O=C(c1ccc2c(Cl)c3c(nc2c1)CCCC3)N1CCN(c2ccccc2)CC1	none
O=C(CCC1CCCC1)Nc1ccc(-c2nnc3n2CCCC3)cc1	none
CNC(=O)N1CCCC(Cn2cnc3cccnc32)C1 (stereo not given)	none
COc1ccc(-c2nc(-c3ccccc3)c(-c3ccccc3)[nH]2)cc1Br	none
O=C(c1ccccc1OC1CCN(Cc2ccccn2)CC1)N1CCSCC1	none
CSc1ncccc1C(=O)N1CCC2(CCCN(CC3CC3)C2=O)C1 (stereo not given)	none
O=C1NCc2ccccc2CC12CCN(Cc1c(Cl)cncc1Cl)CC2	none
COc1ccc(CC(=O)Nc2sc3c(c2C(=O)Nc2ccccc2)CCCCC3)cc1	none
CCOC(=O)c1cnc2ccc(Br)cc2c1NCCN1CCOCC1	none
Cc1nn(-c2ccc(C(C)C)cc2)c(C)c1[C@@H]1C=C[C@@H](NCc2cccc(C#N)c2)C1	Pf Dd2 growth 4.47µM
Cc1nnnn1CCCN1CC[C@H]2NCCC[C@]2(C(=O)O)C1	none
CCCS(=O)(=O)N1C[C@@H]2C(=O)N(CCC3CCN(C(C)C)CC3)C(=O)[C@@H]2C1	none
COc1ccccc1-c1nc(C(=O)N(C)C)n2ccncc12	none
CC(C)C(=O)N[C@H]1[C@H](O)[C@H](O)C[C@@H]1c1ccc(C(F)(F)F)nc1	none
Cc1cnc(C(=O)N2CCC(c3noc(-c4cnccn4)n3)C2)cn1 (stereo not given)	none
CCN(CC)C(=O)C(C)[C@@H]1CC[C@@]2(C)Cc3sc(NC(=O)C4CC4)nc3[C@@H](C)[C@@H]2[C@H]1O (stereo not given in full)	none
Cc1noc(C)c1-c1cc2cc(CO)oc2c(N2CCS(=O)(=O)CC2)n1	none
O=C(COc1ccc(-c2nnc3n2CCCC3)cc1)Nc1ccc(F)cc1	Pf Dd2 growth 5.6µM
CS(=O)(=O)N1C[C@@H]2CN(C(=O)C3CCOCC3)C[C@]2(C(=O)O)C1	none
O=C(Nc1ccc([C@H]2OCC(=O)N(Cc3cccnc3)[C@@H]2CO)cc1)C1CCC1	none
CN(CC1CCCCC1)C1CCc2ccccc21 (stereo not given)	none
CCN1C(=O)c2ccccc2S(=O)c2ccc(C(=O)N3CCN(c4ccccc4OC)CC3)cc21 (stereo not given)	Pf Dd2 growth 5.01µM
Cc1ccc(-n2nc(C)c([C@@H]3C=C[C@@H](NC(=O)CC(C)(C)CC(=O)O)C3)c2C)cc1Cl	none
Cc1ccc(CN2CCC(N3CCCC(C(=O)NC4CC4)C3)CC2)cc1 (stereo not given)	none
COc1ccc(-c2c(C)c3ccc(O)c(CN4CCCC4)c3oc2=O)cc1	Pf Dd2 growth 3.16µM
CC(C)NC(=O)N1Cc2ccccc2OC2(CCN(C(=O)c3ccc4[nH]ccc4c3)CC2)C1	Pf Dd2 growth 10µM
CCCc1noc(-c2ccn3c(CNC(=O)c4ccc(F)cc4Cl)nnc3c2)n1	Pf Dd2 growth 3.5µM
CC(C)CCCC(=O)N1CCC2(CC1)Nc1ccccc1NC2=O	none
COc1cccc2sc(N(Cc3cccnc3)C(=O)Cc3ccccc3)nc12	none
COC(=O)[C@H](Cc1ccc(OC)cc1)NC(=O)[C@H]1CN(C(=O)Nc2ccccc2)CCN1C(=O)C1CCCCC1	none
Cc1ccc(Sc2ccc(N3CCCC(C(=O)Nc4ccc(F)cc4F)C3)nn2)cc1 (stereo not given)	none
COc1ccccc1N1CCN(C(=O)Cn2cnc3sc(C)c(S(=O)(=O)N4CCC(C)CC4)c3c2=O)CC1	none
N#Cc1cccc(-c2ccnc(N[C@H]3CO[C@H]4[C@@H]3OC[C@H]4OC(=O)Nc3cccc4ccccc34)n2)c1	Pf Dd2 growth 11µM
CCCCNC(=O)Cc1csc2nc(C)c(-c3cc(C)n(-c4cccc(C)c4)n3)c(=O)n12	none
CC(C)n1cnnc1CN(C)c1nc(N)nc2nc[nH]c12	none
O=C1CC(c2ccccc2)N(Cc2ccc3c(c2)CCO3)CCCCCCN1 (stereo not given)	Pf Dd2 growth 12.6µM
CC(C)C[C@@H]1N[C@H](C(=O)NC2CCC2)Cc2cn(Cc3ccncc3)c3cccc1c23	none
CC(C)C1C(=O)N(C)CCN1C(=O)c1cc(COc2cccc(F)c2)[nH]n1 (stereo not given)	none
CCN(CC)C(=O)C(C)[C@@H]1CC[C@@]2(C)CC[C@H](NC(=O)CC(C)(C)C)[C@@H](C)[C@@H]2[C@H]1O (stereo not given in full)	none
CCN1c2cc(C(=O)N3CCN(c4ccccc4F)CC3)ccc2C(=O)N2CCCCC21 (stereo not given)	none
COc1ccccc1NC(=O)c1sc2cccc(Cl)c2c1Cl	none
COC(=O)[C@H]1CN(C(=O)N2CCOCC2)CCN1C(=O)c1cccnc1	none
COc1ccc(CCNC(=O)c2nnn3c2COC(c2ccc(C)cc2)C3)cc1OC (stereo not given)	Pf Dd2 growth 8.9µM
O=C(c1nc(-c2ccc(F)cc2)c2cnccn12)N1CCN(c2ncccn2)CC1	none
COCCNC(=O)C[C@@H]1C[C@H]2O[C@H](CNCc3ccccc3OC(F)(F)F)[C@@H](O)[C@H]2O1	none

Screens as filed in PubChem.
